# Source: PubChem (National Center for Advancing Translational Sciences (NCATS))
# A selection: hits, their analogues and other compounds. The true share with any hit is near 11%.
# NPR1 antag: antagonists of human natriuretic peptide receptor Npr1 | hit rate 1.6% among 76,000 | Potency, µM (titrated, usually from 46.3 µM), inactives show at the highest dose activity change, negative = inhibition, actives largely listed as inhibitors | HEK293 hNpr1 GloSensor cGMP, ANP-stimulated luminescence | AID 1347048; calls by dose curve; further: nearly all actives have a fitted effect of over 60% in size
#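 HEK293 cells stably expressing human Npr1 and cGMP GloSensor pGS-40F, loaded 2 h with 2% GloSensor reagent, given compound 30 min at room temperature. Luminescence read before and 20 min after 0.1 nM hNppA.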
# HEK cytotox: HEK 293 cell cytotoxicity; HEK 293 viability, ATP luminescence (CellTiter-Glo), 48-72 h; hit rate 6.6% among 94,000; Potency, µM (doses to about 115 µM), inactives show at the top dose activity change, negative = cytotoxicity, actives largely listed as inhibitors; further: nearly all actives have a fitted effect of over 60% in size
#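 HEK 293 seeded at 250 cells/well receive compound via pintool. After 48 or 72 hr at 37 degree Celsius, 5% CO2 and 95% humidity, CellTiter-Glo is dispensed and luminescence read following 10 min at room temperature.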
# NIH3T3 tox: kills NIH 3T3 cells | NIH 3T3 viability, CellTiter-Glo ATP luminescence, 48-72 h | Potency, µM (highest dose often 96.7 µM), inactives show at the highest dose activity change, negative = cytotoxicity, most hits filed as inhibitors | hit rate 4.3% among 94,000; further: nearly all actives have a fitted effect of over 55% in size
#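 ATP-dependent luminescence (CellTiter-Glo) served as the viability signal for NIH 3T3 cells treated with compound for 48 or 72 hr at 37 °C.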
# FLuc inh: blocks purified firefly luciferase enzyme activity; P08659; hit rate 2.5% among 76,000; Potency, µM (series often up to 115 µM), hits mostly inhibitors; purified P. pyralis luciferase, luminescence, biochemical; AID 1347043; further: nearly all actives have a fitted effect of over 65% in size
# Target sequence (P08659 whole entry, looked up): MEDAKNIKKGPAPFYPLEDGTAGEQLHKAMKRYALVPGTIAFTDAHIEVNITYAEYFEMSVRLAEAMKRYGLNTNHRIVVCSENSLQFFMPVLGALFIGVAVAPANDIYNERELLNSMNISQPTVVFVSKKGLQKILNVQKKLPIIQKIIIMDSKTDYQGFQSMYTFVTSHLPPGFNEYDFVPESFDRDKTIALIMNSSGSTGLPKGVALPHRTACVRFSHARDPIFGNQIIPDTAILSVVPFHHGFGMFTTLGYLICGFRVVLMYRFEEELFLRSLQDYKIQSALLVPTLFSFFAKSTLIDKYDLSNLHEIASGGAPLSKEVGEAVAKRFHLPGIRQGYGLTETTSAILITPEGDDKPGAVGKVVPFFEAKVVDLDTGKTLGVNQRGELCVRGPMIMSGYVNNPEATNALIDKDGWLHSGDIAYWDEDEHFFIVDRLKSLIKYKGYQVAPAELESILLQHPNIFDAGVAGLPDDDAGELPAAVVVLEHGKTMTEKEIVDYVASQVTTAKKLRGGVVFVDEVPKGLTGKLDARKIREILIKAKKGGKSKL
#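 Luminescence read by CCD imaging after purified firefly luciferase (10nM final) was added to substrate buffer holding 10uM D-luciferin and 10uM ATP, pH 7.5, pre-dosed with compound.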
# Numbers without * were called inactive; i = inactive; u = inconclusive; x = no result given; ! = a repeat was not active; [ ] = dose if it differs, or a comment. Unless noted, the call rests on the fitted dose curve; in most records, active means well fitted curve in the direction sought with a large enough effect; inconclusive means small, poorly fitted or top-dose-only effect, or another doubt; inactive means no such curve, though single readings can be large; an effect the other way counts as inactive or inconclusive. On the % scale 0 is the no-effect control and ±100 the full control effect; potency means the concentration at half of the fitted maximal effect.
SMILES,NPR1 antag,HEK cytotox,NIH3T3 tox,FLuc inh
CCN(CC)C(=O)CCC1CCN(c2cc(NC3CC3)ncn2)CC1,u,-12%,-23%,i
CN1c2cc(C(=O)Nc3cccc(Cl)c3)ccc2C(=O)N2CCCCC21 (stereo not drawn),-12%,u,u,14µM*
Cc1ccc(OCc2nc(C3CCN(C(=O)NCc4ccccc4)C3)no2)cc1 (stereo not drawn),x,45µM*,u,x
O=c1n(-c2ccc(C(F)(F)F)cc2)nc2n1CCN(CC1CC1)C2,x,u,-38%,x
COc1ccc(S(=O)(=O)NC[C@H]2Cn3c(-c4ccc(F)cc4)cnc3CO2)cc1,-28%[70.6 µM],u,u,i
Cc1noc(-c2ccc(OC3CN(C(=O)Cc4ccccc4)C3)cc2)n1,-15%,u,-13%,i
CC(C)C[C@@H]1N[C@H](C(=O)O)Cc2cn(Cc3ccncc3)c3cccc1c23,5%,-28%,-17%,i
Cc1ccc(NC(=O)c2ccc3nc(-c4ccccn4)oc3c2)cc1,x,u,-27%,x
CCc1ccccc1CN1CCC2(Cc3ccccc3CNC2=O)C1 (stereo not drawn),x,79µM*,u,x
C[S+](=O)([O-])N1CCC(c2nnc3n2C(C(=O)NCc2cccc(Cl)c2)CC3)CC1 (stereo not drawn),x,i,-8%,x
COCc1ccc2c(c1)c(OC(C)(C)C(=O)NC1CCC(O)CC1)nn2CCC(C)C (stereo not drawn),-5%[70.6 µM],u,13µM*,i
CCC(=O)N1Cc2ccccc2CC2(CCCN(C)C2)C1 (stereo not drawn),x,79µM*,u,x
O=C(c1ccc(Cl)cc1)N1CCn2c(nn(-c3ccc([N+](=O)[O-])cc3)c2=O)C1,x,i,i,x
C[C@H](O)c1c(-c2ccc(Cl)cc2)noc1C(=O)NC1CC1,-8%[70.6 µM],112µM*,u,i
O=C(NCCN1CCOCC1)c1cn2cc(-c3ccccc3)sc2n1,x,-13%,-29%,x
Cc1cc(C)n(-c2cccc(CN3CCN(C4CCNC4)CC3)c2)n1 (stereo not drawn),4%,i,i,i
O=C(NCCn1cccc1-c1nc(-c2ccc3c(c2)OCO3)no1)c1ccc2c(c1)OCO2,-17%,-7%,-8%,10µM*
Cc1noc(-c2ccc(OC3CN(C(=O)Nc4cccc(F)c4)C3)cc2)n1,u,u,u,i
CC(C)(Oc1nn(Cc2cccc(Cl)c2)c2ccccc12)C(=O)NCC1CCOCC1,u,u,u,i
Cc1csc(Nc2ccc3c(n2)CN(C)C(=O)CO3)n1,1%[70.6 µM],18µM*,32µM*,i
COc1cccc(CN2Cc3nc(Oc4ccccc4)ccc3OCC2=O)c1,-22%[70.6 µM],u,u,i
COc1ccc(-c2noc([C@@H]3Cc4nc[nH]c4CN3Cc3ccc(NC(C)=O)cc3)n2)cc1,1%,-7%,-22%,35µM*
O=C(Cc1cccs1)N1CCOc2ccc(CN3CCc4ccccc4C3)cc2C1,-23%,u,u,i
O=C(NCc1ccc(F)cc1)c1cc(-c2ccsc2)c2nncn2n1,x,u,-17%,x
Cc1ncccc1C(=O)N1CCC(c2nn(C)c(=O)n2C2CCCC2)CC1,x,1%,-12%,x
SMILES,NPR1 antag,HEK cytotox,NIH3T3 tox,FLuc inh
COCCNc1ncc(-c2cccc(O)c2)c2c1OCC2,0%[70.6 µM],-60%[230 µM],-54%[174 µM],28µM*
Cc1nnc(-c2cc(-c3ccc(CO)cc3)ccn2)n1Cc1ccccc1,2%[70.6 µM],u,u,i
Cc1nn(-c2ccccc2)c2c1C(C1CC1)N(C1CN(C(=O)c3ccc(F)cc3)C1)C2=O (stereo not drawn),x,45µM*,u,x
CCc1ccc(NC(=O)Cn2c(-c3ccc(Cl)cc3)nc(C)c(CCO)c2=O)cc1,-4%,40µM*,45µM*,i
O[C@@H]1CN(Cc2ccc(-n3cccn3)cc2)CC[C@H]1c1ccc(F)cc1,u,40µM*,-29%,i
OC1CC(c2cc(NCCSC3CCCCC3)ncn2)C1 (stereo not drawn),13µM*,u,u,u
Cc1ccc([S+](=O)([O-])N2CCN(C(=O)c3nc4cccnc4n(C4CC4)c3=O)CC2)cc1,x,-5%,-20%,x
COc1cccc(CNC(=O)C2CCCCc3nnc(-c4ccccc4)n32)c1 (stereo not drawn),x,-28%,-16%,x
Fc1ccc2c(c1)nc1n2[C@@H](CNCc2ccccn2)COC1,-8%[70.6 µM],u,u,i
CCn1c(=O)c2ccnn2c2ccc(C(=O)NCCCOC(C)C)cc21,-9%,u,-11%,i
CC(c1ccc(-c2ccc(N(C)C)nn2)cc1)N(C)C (stereo not drawn),u,3%,-11%,16µM*
O=C(NC1CCN(c2cc(-c3ccc(Cl)cc3)[nH]n2)C1)c1ccc2[nH]ccc2c1 (stereo not drawn),-24%,u,40µM*,u
C[S+](=O)([O-])c1ccc(-c2nnc3ccc(C(=O)NC4CC4)cn23)cc1,x,-9%[172 µM],-14%[138 µM],x
CN(c1cc(=O)c2ccnc(Nc3ccn(C)n3)c2o1)C1CCOCC1,4%[70.6 µM],-17%[172 µM],u,i
Cc1ccc(C(=O)N2CCc3nc(C(C)C)nc(-c4ccc(Cl)cc4)c3CC2)cc1,x,79µM*,u,x
COc1ccccc1N1CCN(C(=O)C[C@@H]2C[C@@H](C(C)C)[C@H](CC#N)C=C2C)CC1,-18%[70.6 µM],35µM*,u,i
O=C(NCC1CCOCC1)c1cnc2n[nH]c(-c3ccccc3)c2n1,4%[70.6 µM],u,79µM*,i
CN(C)CCNC(=O)c1nc(-c2ccc(N3CCN(C)CC3)cc2)cc2c1ccn2C,-1%[70.6 µM],u,7.9µM*,u
COc1ccc(Nc2cc(-c3ccccc3OC)nc3c(C)noc23)cc1OC,-17%[70.6 µM],u,20µM*,i
N#Cc1cccc(CN2CC[C@@H]3OCC(=O)N(Cc4ccccc4)[C@H]3CC2)c1,-15%[70.6 µM],100µM*,u,i
Cc1cc2cc(-c3c(C)noc3C)nc(Nc3ccc(F)cc3)c2o1,-7%[70.6 µM],u,u,i
O=C1NCc2ccccc2CC12CCN(Cc1cccc(F)c1)C2 (stereo not drawn),x,u,-6%,x
O=C(O)CCC(=O)N1Cc2ccccc2CC2(CCCCN2Cc2ccc(O)cc2)C1 (stereo not drawn),x,i,i,x
Cc1cc(C)cc(-c2ccc(CN3CCCC(NC(=O)c4cccc(Cl)c4)C3)cc2)c1 (stereo not drawn),x,40µM*,u,x
COc1ccc(C(=O)N2CCCC(N3C(=O)c4c(c(C)nn4-c4ccccc4)C3C)C2)cc1 (stereo not drawn),x,u,14µM*,x
N#Cc1cccc(CN(Cc2cccc(C#N)c2)[C@@H]2CO[C@H](CNC(=O)c3ccccc3)[C@H]2O)c1,1%,79µM*,u,i
O=C(NCc1cccc(C(F)(F)F)c1)C1CCCN1Cc1ccc(-c2cncnc2)cc1 (stereo not drawn),x,50µM*,u,x
